Data on 21 molecules can be found in PubChem BioAssay (NCATS).

Inconclusive results are not listed. A number with no mark means an inactive call. The source made the active and inactive calls. Calls follow the shape of the dose curve; as a rule, active = well fitted curve in the direction sought with a large enough effect; inconclusive = small, poorly fitted or top-dose-only effect, or another doubt; inactive = no such curve, though single readings can be large; an effect the other way counts as inactive or inconclusive.

A word on the viability: it is a read-out of living cells in per cent, often relative to untreated cells.

Experiment [1] in a line: BET inhibitor-based combinations targeting novel dependencies in MECOM-rearranged (r) AML: SET-2 cell line (AID 2202231). Also: nearly all actives have a fitted effect of over 35% in size.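 As to viability: plate controls were DMSO treated cells for no effect and wells without cells for full effect.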 The conditions noted are these: SET-2 AML cells viability, CellTiter-Glo luminescence, 48 h; viability: hits give low values, concentration not given here. The method, boiled down:
(§1)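 A 48 hr incubation preceded viability reading by CellTiter-Glo, with 15 min room-temperature development. Dose series had 11 points; normalization used DMSO and empty wells; AUC was computed and mean-centered per line as Z-AUC.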
On the technique in general: ATP-based viability assays read luminescence as a measure of living cells.

Experiment [2] is described as follows: BET inhibitor-based combinations targeting novel dependencies in MECOM-rearranged (r) AML: OCI-AML3 cell line (AID 2202232). Also: nearly all actives have a fitted effect of over 35% in size.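 As to viability (% of control): series mostly up to about 46 µM; plate controls were DMSO vehicle wells for no effect and wells without cells for full effect.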 The note with it: Potency: OCI-AML3 viability. The method, boiled down:
as §1

The nature of experiment [3]: BET inhibitor-based combinations targeting novel dependencies in MECOM-rearranged (r) AML: MV-4-11 cell line (AID 2202233). Also: nearly all actives have a fitted effect of over 45% in size.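 As to viability, % of control: plate controls were DMSO for no effect and blank wells for full effect.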 The method in brief:
(§2)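 Each compound is tested in an 11-point concentration series against 500 seeded cells/well for 48 hr. The luminescent viability signal is normalized to DMSO and blank wells, then reduced to AUC and a cell-line-centred Z-AUC.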

The nature of experiment [4]: BET inhibitor-based combinations targeting novel dependencies in MECOM-rearranged (r) AML: UCSD-AML1 cell line (AID 2202235). Also: nearly all actives have a fitted effect of over 40% in size.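 As to viability (% of control): series mostly up to about 46 µM; plate controls were DMSO vehicle wells for no effect and blank wells for full effect.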 The method in brief:
as §2

Experiment [5] in a line: BET inhibitor-based combinations targeting novel dependencies in MECOM-rearranged (r) AML: AML-191 cell line (AID 2202236; also: nearly all actives have a fitted effect of over 35% in size;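 as to viability (% of control): plate controls were vehicle wells for no effect and wells without cells for full effect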). The method, boiled down:
as §1

A short description of experiment [6]: BET inhibitor-based combinations targeting novel dependencies in MECOM-rearranged (r) AML: AML-194 cell line (AID 2202237; also: nearly all actives have a fitted effect of over 40% in size;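 as to viability (% of control): plate controls were vehicle wells for no effect and wells without cells for full effect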). The method in brief:
as §1

Experiment [7] can be described thus: BET inhibitor-based combinations targeting novel dependencies in MECOM-rearranged (r) AML: HNT-34 cell line (AID 2202234). Also: nearly all actives have a fitted effect of over 35% in size. The method in brief:
as §2
Potency is read from the fitted curve at half-maximal effect.

As to `COc1cc(F)ccc1-c1ncnc(Nc2cccc(CS(C)(=N)=O)c2)n1` (stereo not drawn), the Potency in experiment [1] was 1320 nM (active); in experiment [2] it was 934 nM (active); in experiment [3] it was 742 nM (active); in experiment [4] it was 833 nM (active); in experiment [5], 662 nM (active); in experiment [6] it was 934 nM (active).

As for `C=C1/C(=C/C=C2\CCCC3(C)[C@@H]([C@H](C)/C=C/C=C/C(O)(CC)CC)CC[C@@H]23)C[C@@H](O)C[C@@H]1O` (stereo partly drawn), in experiment [1], the viability is 89.5%. The Potency was 16600 nM (active) in experiment [2], 5250 nM (active) in experiment [3] and 26300 nM (active) in experiment [5]. Further, the Potency result in experiment [4] was “inactive”.

As for `O=C(O)CCNc1cc(N2CCc3ccccc3CC2)nc(-c2cccnc2)n1`, the viability in experiment [1] is 116%. Besides, the Potency in experiment [2] is 9340 nM (active). Besides, the Potency result in experiment [3], in experiment [4], in experiment [5] and in experiment [6] was “inactive” throughout.

For `CNc1ncc2cc(-c3cc(NC(=O)NCCC(C)(C)C)c(F)cc3C)c(C)nc2n1`, the Potency in experiment [1] was 2350 nM (active); in experiment [2], 662 nM (active); in experiment [3] it was 468 nM (active); in experiment [4] it was 1050 nM (active).

For the molecule `COc1ccc(C(=O)N2CCN(c3ccc4c(c3)CCC(=O)N4)CC2)cc1OC`, the viability in experiment [1] is 105%. In addition, the Potency result in experiment [2], in experiment [3], in experiment [4], in experiment [5] and in experiment [6] was “inactive” in each case.

`C[C@H]1CNCCCN1S(=O)(=O)c1cccc2cncc(F)c12`: the viability in experiment [1] is 113%. The Potency result in experiment [2], in experiment [3], in experiment [4], in experiment [5] and in experiment [6] was “inactive” each time.

On to `O=c1[nH]c(=O)n([C@H]2C[C@H](O)[C@@H](CO)O2)cc1C(F)(F)F`, for which the Potency in experiment [1] was 5900 nM (active); in experiment [2], 1660 nM (active); in experiment [3], 1050 nM (active); in experiment [4], 1480 nM (active); in experiment [5], 1320 nM (active); in experiment [6] it was 4680 nM (active).

In the case of `CCCCc1ccc2nc(NC(=O)OC)[nH]c2c1`, the Potency in experiment [1] is 263 nM (active); in experiment [2], 148 nM (active); in experiment [3], 186 nM (active); in experiment [4], 118 nM (active); in experiment [5], 118 nM (active); in experiment [6] it was 105 nM (active).

In the case of `COc1ccc(S(=O)(=O)Nc2cc(-c3csc(C#N)c3)ccc2C)cc1`, the Potency was 209 nM (active) in experiment [1]; 148 nM (active) in experiment [2]; 235 nM (active) in experiment [3]; 148 nM (active) in experiment [4]; 132 nM (active) in experiment [5]; 332 nM (active) in experiment [6].

Regarding `O=C(NO)c1cnc(NC2(c3ccccc3)CC2)nc1`, the Potency is 6610 nM (active) in experiment [1]; 5900 nM (active) in experiment [2]; 3320 nM (active) in experiment [3]; 8330 nM (active) in experiment [4]; 7420 nM (active) in experiment [5]; 8330 nM (active) in experiment [6].

For the molecule `N#Cc1ccnc(N2C(=O)CC[C@H]2C(=O)N(c2cncc(F)c2)C(C(=O)NC2CC(F)(F)C2)c2ccccc2Cl)c1` (stereo partly drawn), the viability in experiment [1] was 91.5%. Besides, the Potency entry in experiment [2], in experiment [3], in experiment [4], in experiment [5] and in experiment [6] was “inactive” in each case.

On to `Cc1c(-c2cnccn2)ssc1=S`, for which, in experiment [1], the viability is 94.7%. For the same molecule, the Potency in experiment [2] was 2950 nM (active); in experiment [3], 3720 nM (active). The Potency result in experiment [4] and in experiment [5] was “inactive” throughout.

Consider `CCC(C)CNCC(=O)N1CCc2sccc2C1c1cccc(C)n1` (stereo not drawn), for which, in experiment [1], the viability was 95.4%. The Potency entry in experiment [2], in experiment [3], in experiment [4], in experiment [5] and in experiment [6] was “inactive” throughout.

In the case of `CCNCCS(=O)(=O)NC[C@@]1(c2ccccc2)SC(NC(=O)C(C)(C)C)=NN1C(=O)C(C)(C)C`, the Potency in experiment [1] was 118 nM (active); in experiment [2], 4.2 nM (active); in experiment [3], 4.2 nM (active); in experiment [4], 4.7 nM (active); in experiment [5], 20.9 nM (active).

Regarding `Cc1cc(/C=c2/sc3nc4ccccc4n3c2=O)c(C)n1-c1ccccc1`, the viability in experiment [1] was 105%. For the same molecule, the Potency in experiment [2] is 14800 nM (active); in experiment [3], 20900 nM (active); in experiment [5] it was 16600 nM (active). Also, in experiment [4], the Potency entry was “inactive”.

Take `Cc1cc(-c2cnn3c(NCC4CC(C)(O)C4)cc(Oc4cccnc4)nc23)ccc1C(=O)NC1CC1` (stereo not drawn): the Potency in experiment [1] was 1180 nM (active); in experiment [2] it was 263 nM (active); in experiment [3] it was 332 nM (active); in experiment [7], 934 nM (active); in experiment [6], 1050 nM (active).

Regarding `Cc1cc(O)cc2c1[C@]1(C)CC[C@H]3C(C)(C)CCC[C@]3(C)[C@H]1C2`, the viability in experiment [1] was 50.3%. The figures for the viability (% of control) in experiment [2] and in experiment [4] were 14.4% [at 5.12 µM] and 14.8% [at 5.12 µM], respectively. Besides, the viability, % of control in experiment [3] is 0.199% [at 5.12 µM].

With `N#Cc1cc2cc(CN3CCC(Nc4ncnc5sc(CC(F)(F)F)cc45)CC3)c(O)cc2n1Cc1cn[nH]c1`, the Potency in experiment [1] was 23500 nM (active); in experiment [2], 18600 nM (active); in experiment [3], 5900 nM (active); in experiment [7] it was 23500 nM (active); in experiment [6], 26300 nM (active).

Take `Cc1nc2cccc(N)c2c(=O)n1C1CCC(=O)NC1=O` (stereo not drawn): in experiment [1], the viability was 109%. For the same molecule, the Potency entry in experiment [2], in experiment [3], in experiment [4], in experiment [5] and in experiment [6] was “inactive” in each case.

`CC1(C)OCCn2c1nc1c(N3CCOCC3)nc(-c3cnc(N)nc3)nc12`: the Potency is 1860 nM (active) in experiment [1], 934 nM (active) in experiment [2], 934 nM (active) in experiment [3] and 468 nM (active) in experiment [4].

Consider `C=C1C(=O)OC2/C=C(/C)CC/C=C(/C)CCC12` (stereo not drawn), for which the Potency in experiment [1] was 20900 nM (active); in experiment [2], 18600 nM (active); in experiment [3], 14800 nM (active); in experiment [4] it was 26300 nM (active); in experiment [5] it was 26300 nM (active).
